Source: PubChem (several laboratories)
This is a sample that favours compounds with a hit; in the whole collection about 2.5% have one here.
TROY NFkB inh: inhibitors of TROY-dependent NF-kB signaling | 0.98% of 360,000 active | Q293 LMP1-TROYcd NF-kB luciferase reporter, 4 h | inhibition, % at 10 µM | AID 1347056;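 active = compounds whose plate-normalised and pattern-corrected inhibition of the luciferase reporter signal at the single screening dose is 50% or more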
EWS-Fli block: EWS/Fli transcriptional activity inhibition; inhibition, % at 12.6 µM; A673 NR0B1-luciferase reporter, viability-normalised; 0.67% of 350,000 active;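 active = mean inhibition of at least 50% after viability correction, with every replicate also passing that limit; inconclusive = mean reaches 50% but only one of two replicates passes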;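 note: firefly luciferase signal divided by Alamar Blue viability fluorescence both relative to DMSO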
LGR2 inh: Drosophila LGR2 receptor signaling inhibition; HEK293 LGR2, CRE-luciferase, bursicon-stimulated, 4 h; inhibition, % at 9.99 µM; 0.35% of 380,000 active; AID 720647;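 active = drop in luminescence signal, shown as inhibition above about 50% in the replicate tests, limit read from the data, passing the limit was not always enough; inconclusive = probably only some replicates passing the limit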;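 note: agonist challenge used bursicon conditioned medium at about half maximal strength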
LMP1 NFkB inh: reduces LMP1-driven NF-kappaB luciferase signal | LMP1-induced NF-kappaB luciferase reporter cells, luminescence | inhibition, % at 12.5 µM | 0.69% of 350,000 active; in the data active = inhibition above about 41%; inconclusive = no clear call, values can overlap the other calls
TWEAK Fn14 block: TWEAK-Fn14 signaling inhibition. TWEAK-stimulated Fn14 reporter cells, luciferase luminescence, 8 h. inhibition, % at 10 µM. 2% of 360,000 active; in the data active = inhibition above about 50%
Of the large screens only hits and unclear results are named; the others gave an inactive call.

C/C=C/c1cnc2c(c1)C(=O)N([C@H](C)CO)C[C@H](C)[C@H](CN(C)C(=O)Cc1ccccn1)O2	none (no result: TROY NFkB inh, LMP1 NFkB inh, TWEAK Fn14 block)
O=S(=O)(/C(=C/c1ccc(C(F)(F)F)cc1)c1nc2ccccc2[nH]1)c1ccccc1	LGR2 inh inconclusive, TWEAK Fn14 block 62.9 (no result: EWS-Fli block)
S=C(NN=Cc1ccc2c(c1)OCO2)NN=Cc1ccc2c(c1)OCO2	none
NC(=O)CC(NC(=O)Cc1cccc2ccccc12)c1ccc(NCc2ccccc2)c([N+](=O)[O-])c1 (stereo not given)	none
C[C@@H]1CN([C@H](C)CO)C(=O)c2cccc(NS(=O)(=O)c3ccc(Cl)cc3)c2O[C@H]1CN(C)Cc1ccncc1	none (no result: TROY NFkB inh, LMP1 NFkB inh, TWEAK Fn14 block)
CCOC(=O)C1CCN(c2c(Nc3ccc4c(c3)OCCO4)c(=O)c2=O)CC1	TROY NFkB inh 62.5, TWEAK Fn14 block 80.5
C=CC[C@H](CC(=O)N(CCO)Cc1ccccc1)C(=O)N[C@@H](COC(=O)[C@@H](CC=C)Cc1ccc(F)cc1)Cc1c[nH]c2ccccc12	TWEAK Fn14 block 70
CCOc1cc2c(c3c1C(c1ccccc1)N(S(=O)(=O)c1ccc(C)cc1)C3)C(=O)C=CC2=O (stereo not given)	EWS-Fli block 62 (no result: LGR2 inh, LMP1 NFkB inh)
COC(=O)C1=CN(c2ccc(OC)cc2)C(N)=C(C#N)C1c1ccc(OC)cc1 (stereo not given)	none (no result: TROY NFkB inh, LMP1 NFkB inh, TWEAK Fn14 block)
CCOc1ccc(C(=O)Nc2cc(NC(=O)c3ccc(OCC)c(Cl)c3)cc(C(=O)O)c2)cc1Cl	none
C[C@@H]1CN([C@@H](C)CO)C(=O)c2cccc(NC(=O)c3ccncc3)c2O[C@@H]1CN(C)C(=O)NC1CCCCC1	none (no result: TROY NFkB inh, LMP1 NFkB inh, TWEAK Fn14 block)
COc1ccc2c3c([nH]c2c1)[C@@H](CO)N(CC1CC1)CC31CN(C(=O)NC2CCCC2)C1	none (no result: TROY NFkB inh, LMP1 NFkB inh, TWEAK Fn14 block)
CCCc1nn(C)c(C(=O)Nc2cccc(Cl)c2)c1Cl	TROY NFkB inh 70, TWEAK Fn14 block 78 (no result: EWS-Fli block)
Cc1cc(C)n2nc(CC(=O)NC3CCCCCC3)nc2n1	LMP1 NFkB inh 64 (no result: EWS-Fli block)
CCc1nnc(NC(=O)CCC(=O)N2CCN(C3c4ccccc4-c4ccccc43)CC2)s1	TROY NFkB inh 77.5, TWEAK Fn14 block 70.2
Cc1sc2ncnc(N3CCC(C(=O)Nc4ccc(Cl)cc4Cl)CC3)c2c1C	none
O=C1NC[C@H](c2ccccc2)OC(=O)[C@@H](Cc2ccc(F)cc2)C/C=C\C[C@H]1CC(=O)N(CCO)Cc1ccccc1	LGR2 inh 61
c1ccc(-c2cnc(-c3ccccn3)nn2)cc1	none
Cc1ccc(-c2cnc3c(c2)C(=O)N([C@H](C)CO)C[C@@H](C)[C@H](CN(C)C)O3)cc1	none (no result: TROY NFkB inh, LMP1 NFkB inh, TWEAK Fn14 block)
C[C@H](CO)N1C[C@H](C)[C@H](CN(C)C(=O)Nc2ccccc2)OCCCC[C@H](C)Oc2ccc(NC(=O)C3CCCCC3)cc2C1=O	LGR2 inh 69 (no result: TROY NFkB inh, LMP1 NFkB inh, TWEAK Fn14 block)
CC(=O)Nc1ccc(Oc2sc(C(=O)c3ccccc3)c(N)c2C#N)cc1	TWEAK Fn14 block 53 (no result: EWS-Fli block, LGR2 inh)
CCOC(=O)c1ccc(NC(=O)c2nc(S(=O)(=O)Cc3ccccc3)ncc2Cl)cc1	TROY NFkB inh 63, TWEAK Fn14 block 62 (no result: EWS-Fli block)
CCOC(=O)c1ccc(Oc2nc(N(C)C)nc(N(C)C)n2)cc1	none (no result: EWS-Fli block, LGR2 inh)
Cc1ccsc1C(=O)OC1CCOC1=O (stereo not given)	none (no result: EWS-Fli block, LGR2 inh)
COC(=O)[C@@H]1[C@@H](CO)[C@@H]2Cn3c(ccc(C4=CCCCC4)c3=O)[C@@H]2N1C(=O)C1CC1	none (no result: TROY NFkB inh, LMP1 NFkB inh, TWEAK Fn14 block)
CC(C)OC(=O)c1ccccc1C(=O)c1ccc(N)c([N+](=O)[O-])c1	none
COc1cccc(S(=O)(=O)N(C)C[C@H]2Oc3ncc(C#CCN(C)C)cc3C(=O)N([C@H](C)CO)C[C@H]2C)c1	none (no result: TROY NFkB inh, LMP1 NFkB inh, TWEAK Fn14 block)
C[C@@H]1CCCCO[C@@H](CN(C)Cc2ccccc2)[C@@H](C)CN([C@H](C)CO)C(=O)c2cc(NC(=O)CCC(F)(F)F)ccc2O1	none (no result: TROY NFkB inh, LMP1 NFkB inh, TWEAK Fn14 block)
COc1ccc(S(=O)(=O)N2C[C@@H](O)COC[C@@H]3O[C@H](CC(=O)N[C@@H]4CCN(Cc5ccccc5)C4)CC[C@H]32)cc1	none (no result: TROY NFkB inh, LMP1 NFkB inh, TWEAK Fn14 block)
CO[C@@H]1CN(C)C(=O)c2cc(NC(C)=O)ccc2OC[C@H](C)N(C(=O)c2ccccc2F)C[C@@H]1C	none (no result: TROY NFkB inh, LMP1 NFkB inh, TWEAK Fn14 block)
CCCC(C)C(=O)Nc1ccc2c(c1)OCCO2 (stereo not given)	TWEAK Fn14 block 53 (no result: EWS-Fli block, LGR2 inh)
COc1ccc(-c2csc(NC(=O)C3CCN(c4ncnc5sc(C)c(C)c45)CC3)n2)cc1OC	TROY NFkB inh 69.8, TWEAK Fn14 block 102.2
Oc1ccccc1C1=Nc2ncnn2C(c2ccc(F)cc2)C1 (stereo not given)	LMP1 NFkB inh 61.8 (no result: EWS-Fli block, LGR2 inh)
COc1ccc(O)c(/C=N/Nc2nc(Nc3ccccc3)nc(-n3nc(C)cc3C)n2)c1	LMP1 NFkB inh 62, TWEAK Fn14 block 60 (no result: EWS-Fli block, LGR2 inh)
CC(C)c1ccc2oc(-c3cc(N)ccc3O)nc2c1	TROY NFkB inh 69, TWEAK Fn14 block 81 (no result: EWS-Fli block, LGR2 inh)
CCC(=O)Nc1cccc(C(=O)/C=C/c2ccc(F)cc2)c1	TWEAK Fn14 block 72
O=[N+]([O-])c1cccc(-c2cc(-c3cc(Br)ccc3O)[nH]n2)c1	TWEAK Fn14 block 84
COc1ccccc1OCC(=O)NNC(=O)C1CCN(c2ncnc3sc(C)c(C)c23)CC1	none
COc1cc(/C=N/NC(=O)c2cc(C34CC5CC(CC(C5)C3)C4)[nH]n2)ccc1O	LMP1 NFkB inh 81 (no result: EWS-Fli block, LGR2 inh)
O=C(O)CCC(=O)NNC(=O)CCCOc1ccc(Cl)cc1Cl	TWEAK Fn14 block 97 (no result: EWS-Fli block)
CCNC(=O)[C@@H]1[C@@H](CO)[C@@H]2Cn3c(ccc(C4=CCCC4)c3=O)[C@@H]2N1C(=O)C1CC1	none (no result: TROY NFkB inh, LMP1 NFkB inh, TWEAK Fn14 block)
Cc1nnc(SCC(=O)NC23CC4CC(CC(C4)C2)C3)n(N)c1=O	TROY NFkB inh 84.6, TWEAK Fn14 block 97.3
C[C@H]1CN([C@@H](C)CO)C(=O)c2cc(NC(=O)CCCN(C)C)ccc2O[C@H]1CN(C)S(C)(=O)=O	none (no result: TROY NFkB inh, EWS-Fli block, LMP1 NFkB inh, TWEAK Fn14 block)
COc1cc(C2c3cc4c(cc3OC(NNC(N)=S)C2C)OCO4)cc(OC)c1OC (stereo not given)	EWS-Fli block 61
Nc1ccccc1S(=O)(=O)NC1=NCCCCC1	TWEAK Fn14 block 103.9
